According to PubChem BioAssay AID1347056 (Sanford-Burnham Center for Chemical Genomics, 2019):
Hit rate of the full screen: of about 360,000 compounds, about 3,600 (1%) were called active.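 The calls were made as follows: active = compounds whose plate-normalised and pattern-corrected inhibition of the luciferase reporter signal at the single screening dose is 50% or more; inactive = the rest.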 For the sample, actives were picked, then their nearest neighbours and some compounds at random.

Test: TROY pathway blockers in reporter cells – Q293 LMP1-TROYcd cells, NF-kB luciferase, uHTS, primary screen (AID 1347056)
Details: 4 h, at 10 µM, active compounds read high

SMILES	inhibition
O=C(CC(O)(C(F)(F)F)C(F)(F)F)Nc1ccc(Cl)c(Cl)c1	59.2% (active)
CC(=O)N1CCN(c2ccccc2NC(=S)NC(=O)c2cc3ccccc3o2)CC1	5.79% (inactive)
Clc1cccc(N=C2NN=C(c3ccc4c(c3)OCCO4)CS2)c1	66.2% (active)
Cc1noc(C)c1C(=O)NCC1COc2ccccc2O1 (centres undefined)	7.74% (inactive)
COC(=O)c1sc(C(F)(F)F)c(-c2ccccc2)c1S(=O)(=O)N(C)C	-5.2% (inactive)
Cc1nc2sccn2c(=O)c1S(=O)(=O)NCCc1ccccc1	-4.17% (inactive)
O=C(NCCC1CCCCN1S(=O)(=O)c1cccs1)C(=O)Nc1ccc(F)cc1F (centres undefined)	1.77% (inactive)
COc1ccc(/C=N/Nc2ncnc3sc4c(c23)CCCC4)cc1O	82.7% (active)
CCOc1ccc(C2c3[nH]c4ccccc4c3CCN2Cc2cccn2-c2ncccn2)cc1 (centres undefined)	47.5% (inactive)
COc1cccc(/C=C/c2ccc3ccccc3n2)c1OC(C)=O	54.2% (active)
O=C(CN1CCN(C2CCS(=O)(=O)C2)CC1)N1N=C(c2ccc(Cl)cc2)CC1c1ccco1 (centres undefined)	58.2% (active)
COC(=O)c1sccc1NC(=O)CSc1ccccc1NS(=O)(=O)c1cc(Cl)ccc1Cl	51.4% (active)
O=c1cc(O)c(-c2cccc(C(F)(F)F)c2)c(Cl)[nH]1	-14.8% (inactive)
Cc1ccccc1OCCC(=O)OCC(=O)NCCc1ccc(S(N)(=O)=O)cc1	0.01% (inactive)
CC(=O)c1c(C)[nH]c(C(=O)OCC(=O)Nc2sc3c(c2C#N)CCCC3)c1C	52.3% (active)
C=CCSc1nc2c(c(=O)[nH]1)C(C(C)C)C(C#N)=C(N)O2 (centres undefined)	9.46% (inactive)
Cc1onc(-c2ccc(Cl)cc2)c1-c1ccnn1S(=O)(=O)c1ccc(Cl)cc1	-10.7% (inactive)
N#Cc1ccc(C(=O)Nc2nc(-c3cccs3)c(C(=O)C(F)(F)F)s2)cc1	53.3% (active)
CS(=O)(=O)N(CC(=O)N1CCN(Cc2ccccc2)CC1)c1ccc2c(c1)OCCO2	19.4% (inactive)
O=C(NCC(=O)N1CCN(c2ccccc2O)CC1)c1ccc2ccccc2c1	71.8% (active)
COc1cccc(-c2cnc3c(NC(C)=O)cc(-c4cccc(NC(C)=O)c4)cn23)c1	12.8% (inactive)
CN1c2ccc([N+](=O)[O-])cc2C(C)(C)C12C=Cc1cc(C(=O)O)ccc1O2 (centres undefined)	4.3% (inactive)
CCOC(=O)N1CCN(Cc2nc3ccc([N+](=O)[O-])cc3c(=O)n2-c2cccc(OC)c2)CC1	5.96% (inactive)
CC(C)(Oc1ccc(C2CC2(Cl)Cl)cc1)C(=O)O (centres undefined)	-11.2% (inactive)

SMILES	inhibition
COC(c1ccccc1)(c1ccccc1)C(Oc1nc(C)cc(C)n1)C(=O)O (centres undefined)	4.6% (inactive)
O=C(CC1CCCCC1)NCc1ccc(F)cc1	-30.5% (inactive)
Cc1ccc(S(=O)(=O)N2CCC3(CC2)OCCO3)c(C)c1	5.19% (inactive)
CC(C)Cn1c(N)c(C(=O)NCc2cccs2)c2nc3ccccc3nc21	51.3% (active)
Cc1nnc(SC(C(=O)Nc2cc(Cl)cc(Cl)c2)c2ccccc2)[nH]c1=O (centres undefined)	54.4% (active)
N#Cc1cccc(NC(=O)c2cc(C3CCCCN3C(=O)CCc3ccccc3)on2)c1 (centres undefined)	19.9% (inactive)
CCCCc1c(-c2ccc(Cl)cc2)ncn1CCc1ccccc1OC	38.5% (inactive)
Cc1cc(C)c2c(=O)[nH]c(SCC(=O)Nc3ccc(Br)cc3)nc2n1	10.6% (inactive)
O=C(NCc1ccc(F)cc1)c1cc(C2CCCCN2C(=O)c2cccs2)on1 (centres undefined)	-13.9% (inactive)
O=C(COC(=O)c1ccc(O)cc1O)c1ccc2c(c1)OCCO2	1.99% (inactive)
CC(C)(C)OC(=O)NCCCCCC(=O)N/N=C/c1coc2ccccc2c1=O	-22.3% (inactive)
COCCOC(=O)c1c(C)oc2cc(Br)c(OCC(N)=O)cc12	9.46% (inactive)
COC(=O)CNc1nc(Cl)nc(N2CCC(C)CC2)n1	6.46% (inactive)
Cc1cccc(OC(=O)c2sc3ncn(C)c(=O)c3c2C)c1	-27.1% (inactive)
Cc1ccc(OCCCC(=O)Nc2ccc(N3CCOCC3)cc2)cc1	6.99% (inactive)
OCC[C@H]1C[C@H](O)[C@@H](O)[C@]2(CCCCO2)O1	-23.7% (inactive)
CC(C)CNc1ncnc2c1cnn2Cc1ccc(Cl)cc1	-3.29% (inactive)
CCCCCc1c(Cc2ccccc2)ncn1CCc1ccccc1OC	49.9% (inactive)
COc1ccc(Cc2nnc(SCC(=O)Nc3ccc(C)c(C)c3)o2)cc1OC	8.78% (inactive)
COCCCn1c(-c2cccs2)nc2nc3ccccc3nc21	1.22% (inactive)
NC(=O)C1(C(N)=O)OC1c1ccc(Cl)cc1Cl (centres undefined)	-4.3% (inactive)
COC(=O)c1sc(NC(=O)c2ccc(OC)cc2OC)nc1C	66.7% (active)
COc1ccc(CCC(=O)OCC(=O)Nc2ccc(C)c(S(=O)(=O)N(C)C)c2)cc1	12.9% (inactive)
O=C(O)CC(SCC(=O)Nc1ccc(Br)cc1)C(=O)O (centres undefined)	67.2% (active)

SMILES	inhibition
O=S(=O)(Cc1cc(Sc2ccccc2)nc(-c2ccccc2)n1)c1ccccc1	-3.96% (inactive)
COc1ccc(N(CC(=O)NC(C)(C)C)C(=O)c2ccco2)cc1	-5.86% (inactive)
COc1ccc(CN(C)C(=S)Nc2ccc(Cl)cc2Cl)cc1	-7.98% (inactive)
CC1O[C@H](OC2C(COC3OC(CO)C(O)[C@H](O)C3O)OC(OC3CC[C@]4(C)C(CC[C@@]5(C)[C@@H]4C=C[C@]46OC[C@@]7(CCC(C)(C)C[C@H]74)C(O)C[C@@]56C)C3(C)C)C(O)C2O)C(O)C(O)C1O (some centres undefined)	-9.36% (inactive)
CCCn1c(C)cc(C(=O)COC(=O)c2c(C)nn(-c3ccccc3)c2C)c1C	-3.58% (inactive)
COc1ccccc1OCCNc1cc(N2CCOCC2)ccc1[N+](=O)[O-]	-25% (inactive)
COc1ccc(S(=O)(=O)N2C[C@H]3CON(C)[C@H]3C[C@H]2c2cccc(Br)c2)cc1	0.2% (inactive)
CCOC(=O)C1(S(=O)(=O)c2ccc(Cl)cc2)CCN(Cc2ccccc2)CC1	-14.2% (inactive)
COc1cccc2c(C)c(C(=O)O)[nH]c12	74.3% (active)
CCNC(=S)N(CCN(CC)CC)Cc1cc2cc3c(cc2[nH]c1=O)OCO3	7.05% (inactive)
CCN(C(=O)CSc1nnnn1-c1ccccc1OC)C1CCS(=O)(=O)C1 (centres undefined)	-12.8% (inactive)
Cc1ccc(C(O)c2ncc(-c3ccccc3F)[nH]2)cc1F (centres undefined)	-21.9% (inactive)
CCc1c(O)cc2n(c1=O)-c1ccccc1C2(C)C	4.14% (inactive)
O=[N+]([O-])c1ccc(N2CCN(S(=O)(=O)c3ccccc3)CC2)cc1N1CCc2ccccc2C1	-19.3% (inactive)
c1ccc(CNc2ncnc3[nH]ncc23)cc1	12.9% (inactive)
COC(=O)C1=C(N)Oc2cc(C)oc(=O)c2C1c1cccnc1 (centres undefined)	-1.83% (inactive)
N#Cc1c(-c2cccs2)nc(SCC(=O)c2ccc(Br)cc2)[nH]c1=O	18.2% (inactive)
COC(=O)[C@H](Cc1ccccc1)NC(=O)[C@@H]1C[C@H]1[C@@H](NC(=O)OCc1ccccc1)c1ccccc1	5.51% (inactive)
CCCCN1Cc2c(nc3cc(-c4ccccc4)[nH]n3c2=O)C1=O	6.47% (inactive)
CCN(CCCNC(=O)C1CCN(S(=O)(=O)c2cnc[nH]2)CC1)c1ccccc1	-0.34% (inactive)
O=C(NCCOc1ccccc1F)Nc1ccc(Br)cc1	-33.8% (inactive)
COC(=O)Cc1[nH]n(-c2nc3ccccc3s2)c(=O)c1C(C)=Nc1ccc(OC)cc1	54.6% (active)
Cc1ccc(OCC(=O)c2cc(C)n(Cc3ccco3)c2C)c([N+](=O)[O-])n1	-2.73% (inactive)
CCCNC(=O)C(=O)Nc1cc2c3c(c1)CCC(=O)N3CCC2	-5.66% (inactive)

SMILES	inhibition
CN(CC(=O)NCc1ccncc1)S(=O)(=O)c1ccc(Br)cc1	0.22% (inactive)
Cc1nc(Nc2ccc(S(=O)(=O)N3CCCC3)cc2)c2nnn(Cc3ccccc3)c2n1	22.5% (inactive)
Cc1cccc(CN2CCC(CNC(=O)Nc3ccc(F)c(Cl)c3)CC2)c1	12.4% (inactive)
c1ccc(CSc2ncnc3c2sc2nc(N4CCOCC4)c4c(c23)CCCC4)cc1	60.3% (active)
COC(=O)CSc1snnc1-c1ccc(Cl)c(Cl)c1	-45.5% (inactive)
NC(=O)NC(=O)C(OC(=O)CCNS(=O)(=O)c1ccccc1)c1ccccc1 (centres undefined)	1.93% (inactive)
O=C(NC1CC1)c1cccc(Br)c1	79.2% (active)
O=C(CCc1nc(-c2ccccc2)no1)Nc1cccc(C(=O)NC2CC2)c1	18.6% (inactive)
CN(C)S(=O)(=O)c1ccc2oc(SCC(=O)Nc3ccccc3F)nc2c1	-36.4% (inactive)
CCNS(=O)(=O)c1ccc(CCC(=O)N2CCN(c3cc(Cl)ccc3C)CC2)cc1	26.1% (inactive)
CC(C)NC(=O)N1Cc2cc(C(=O)NCC(F)(F)F)nc(-c3cccc(-c4cc5ccccc5o4)c3)c2[C@@H]1CCO	9.45% (inactive)
CC(C)CN(C(=O)CN1CCN(S(=O)(=O)c2ccccc2)CC1)c1c(N)n(CC(C)C)c(=O)[nH]c1=O	3.32% (inactive)
O=C(O)c1ccc(Cn2cnc3c(=S)nc[nH]c32)cc1	12.2% (inactive)
COc1ccc(CNC(=O)CN2C(=O)c3ccccc3S2(=O)=O)cc1	9.08% (inactive)
O=C(COC(=O)c1ccncc1)c1ccccc1	-18.8% (inactive)
CC(OC(=O)CNC(=O)c1ccc(Cl)c([N+](=O)[O-])c1)C(=O)NCc1ccco1 (centres undefined)	-1.1% (inactive)
O=C1c2ccccc2C(Nc2ccc3c(c2)OCCO3)N1Cc1ccco1 (centres undefined)	62% (active)
Cc1cc(C(=O)CSc2nc(N)cc(=O)[nH]2)c(C)n1-c1cccc(F)c1	-1.75% (inactive)
CCCCCCCNc1nc(Cl)nc(NCCO)n1	4.41% (inactive)
O=C(Nc1nnc(C2CC2)s1)C1=NN(C2CCS(=O)(=O)C2)C(=O)CC1 (centres undefined)	-9.87% (inactive)
O=C(/C=C/c1ccc(Cl)cc1)N1CCN(c2ccccc2[N+](=O)[O-])CC1	9.62% (inactive)
COc1ccc(CNC(=O)CCC(=O)Nc2nnc(C(C)C)s2)cc1	-5.09% (inactive)
